Screens as filed in PubChem.
Rows were chosen to be rich in hits. Some 3.4% of all compounds tested hit in one or more screens of this group.
PAFAH2 inh = PAFAH2 (human) inhibition | inhibition, % at 3.39 µM | Q99487 | recombinant PAFAH2, FP-rhodamine activity probe, fluorescence polarization | hit rate 0.99% among 340,000;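 active means inhibition above the mean over all tested compounds plus 3 SD, cut at about 30% in these data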;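 further: inhibitors block probe labeling of enzyme so polarization drops; 0% = enzyme with DMSO and 100% = wells lacking PAFAH2 protein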
PP5 primary = inhibitors of human protein phosphatase 5 (PP5); hit rate 0.18% among 320,000; P53041; purified PP5c, OMFP substrate fluorescence; AID 1987; inhibition, % at 6.7 µM;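 active means inhibition above the campaign's mean inhibition across all tested compounds plus 3 SD, cut at about 9.5% in these data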;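 further: 0% = DMSO only and 100% = 100 µM cantharidin control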
PAFAH1B2 FP inh = PAFAH1B2 (human) inhibition. P68402. recombinant PAFAH1B2, FP-rhodamine activity probe, fluorescence polarization. inhibition, % at 3.39 µM. hit rate 1.2% among 340,000. AID 492953;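 active means inhibition above the mean of all tested compounds plus 3 SD, cut at about 24% in these data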;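 further: 0% = enzyme with DMSO and 100% = wells lacking PAFAH1B2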
PP1 inh = blocks human PP1-alpha phosphatase, a PP5 counter-screen; P62136; purified PP1alpha, OMFP fluorescence; inhibition, % at 6.7 µM; hit rate 0.9% among 320,000;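 active means inhibition above the mean inhibition of all tested compounds plus 3 SD, computed separately for each screening campaign, cut at about 15% in these data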
PAFAH1B3 FP inh = inhibitors of human PAFAH1B3; recombinant PAFAH1B3, FP-rhodamine probe, fluorescence polarization; hit rate 0.28% among 340,000; Q15102; inhibition, % at 3.39 µM;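 active means inhibition above the screen-wide average of all tested compounds plus 3 SD, cut at about 25% in these data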;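 further: 0% = enzyme with DMSO only and 100% = wells lacking PAFAH1B3 protein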
pPAFAH FP inh = inhibitors of human plasma PAF acetylhydrolase (pPAFAH) | Q13093 | recombinant pPAFAH, FP-rhodamine probe fluorescence polarization | inhibition, % at 3.39 µM | hit rate 1.5% among 330,000;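 active means inhibition above the mean inhibition across the screen plus 3 SD, cut at about 25% in these data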;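 further: inhibitors block binding of the rhodamine activity-based probe so polarization drops; 0% = enzyme with DMSO and 100% = wells lacking pPAFAH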
Target sequence (Q13093 whole entry, looked up): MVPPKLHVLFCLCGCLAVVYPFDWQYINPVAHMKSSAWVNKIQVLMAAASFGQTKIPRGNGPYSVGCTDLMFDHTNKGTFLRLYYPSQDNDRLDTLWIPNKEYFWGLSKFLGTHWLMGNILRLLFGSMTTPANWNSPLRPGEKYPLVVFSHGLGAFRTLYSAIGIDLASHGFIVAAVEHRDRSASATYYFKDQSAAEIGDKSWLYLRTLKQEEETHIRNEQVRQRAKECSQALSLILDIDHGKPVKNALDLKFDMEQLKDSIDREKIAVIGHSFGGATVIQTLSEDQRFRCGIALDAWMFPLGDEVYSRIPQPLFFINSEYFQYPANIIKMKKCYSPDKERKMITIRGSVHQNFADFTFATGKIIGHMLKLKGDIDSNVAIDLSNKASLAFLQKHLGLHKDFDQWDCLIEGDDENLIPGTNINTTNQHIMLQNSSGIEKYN
PP1 confirm = confirmation of human PP1 phosphatase inhibitors; hit rate 52% among 1,900; inhibition, % at 6.7 µM; purified PP1alpha, OMFP substrate fluorescence; shares compounds with PP1 inh;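 active means mean PP1 inhibition above a set limit taken from the earlier primary screen, cut at about 15% in these data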
PP5 counter = counter-screen for PP1 inhibitors: human PP5 phosphatase inhibition; inhibition, % at 6.7 µM; hit rate 4% among 1,900; shares compounds with PP1 inh; purified PP5c, OMFP fluorescence;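 active means mean PP5 inhibition over triplicate wells above about 9.5% taken from the earlier PP1 screen, limit read from the data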
* hit, by the source's call; . = no result shown.

SMILES	PAFAH2 inh	PP5 primary	PAFAH1B2 FP inh	PP1 inh	PAFAH1B3 FP inh	pPAFAH FP inh	PP1 confirm	PP5 counter
CC[C@]12c3[nH]c4cc(CCC(=O)N(C)C)ccc4c3CCN1C(=O)[C@@H](CC(=O)NCCN1CCOCC1)C[C@@H]2C(=O)N1CCN(C(=O)C2CC2)CC1	3	.	3	.	3	5	.	.
Cc1ccc(Cn2nc(C)c(NC(=O)c3cc(-c4ccc5c(c4)OCO5)on3)c2C)cc1	.	2	.	24*	.	3	37*	-4
COc1ccccc1N1CN(S(=O)(=O)c2ccc(C)cc2)c2nc3ccccc3nc21	15	.	12	.	4	2	.	.
Cc1nn(C)c(C(=O)Nc2ccn(C34CC5CC(CC(C5)C3)C4)n2)c1[N+](=O)[O-]	1	-7	11	4	5	0	.	.
COc1ccc(C(=O)NCc2ccc(-c3nc4ccccc4s3)cc2)cc1	-2	0	1	20*	-13	5	25*	-2
C/C(CC(=O)Nc1ccc(Cl)c(C(F)(F)F)c1)=N\NC(=O)c1cc2ccccc2cc1O	10	3	7	19*	8	24	8	-3
COc1cc([N+](=O)[O-])cc(/C=N/NC(=O)CSc2ccccn2)c1O	10	0	2	21*	5	12	24*	-6
Cc1c([N+](=O)[O-])cc(S(=O)(=O)Nc2ccc(-c3ccc(N4CCCC4)nn3)cc2)cc1[N+](=O)[O-]	14	2	12	19*	2	29*	21*	-3
N#Cc1c(-c2ccccc2)nc(SCC(=O)N2c3ccccc3Sc3ccccc32)[nH]c1=O	-13	3	24*	21*	-9	3	17*	-1
O=C(CSc1nnc(-c2ccccc2F)n1C1CC1)NCc1ccco1	-2	-1	-1	-3	4	4	.	.
CNCCCC1c2ccccc2C=Cc2ccccc21	5	5	8	0	4	-9	.	.
Oc1ccccc1Cn1c(-c2ccccc2O)nc2ccccc21	-4	6	9	-3	13	4	.	.
Cc1cccn2c(=O)c3cc(C#N)c(=NC(=O)c4ccccc4)n(Cc4ccco4)c3nc12	9	2	3	12	9	14	.	.
CC(Oc1ccccc1Cl)C(=O)N(Cc1cccs1)C1CCS(=O)(=O)C1 (stereo unspecified)	7	3	0	-2	6	-2	.	.
COc1cc(/C=C2\SC(=Nc3ccccc3)N(CCc3c[nH]c4ccccc34)C2=O)ccc1OC(C)C(=O)O (stereo unspecified)	0	1	-4	18*	0	18	12	0
Cc1ccc(C)n1NC(=O)c1ccccc1[N+](=O)[O-]	8	-1	1	-2	-2	-5	.	.
Cn1cnnc1SCc1ccc(C(=O)N=Nc2c(O)n(Cc3ccc(Cl)cc3)c3ccccc23)cc1	-4	2	0	20*	-6	22	16*	-2
C#CCOCCOCCOCCNc1nc(N2CCN(C(=O)CCCCCCCCCCNC(=O)[C@H](CCC(=O)O)n3cc(CCCCCN)nn3)CC2)nc(N2CCN(C(=O)CCCCCCCCCCNC(=O)[C@@H]([C@H](C)O)n3cc(C)nn3)CC2)n1	2	2	6	4	-3	7	.	.
CCc1nnc(NC(=O)c2sc3nc4c(cc3c2N)CCCCCC4)s1	-1	2	17	22*	5	15	29*	-5
Brc1ccc(N/N=C(/N=Nc2nn[nH]n2)c2ccccc2)cc1	44*	6	21	19*	23	61*	24*	7
Cc1nnc(SCc2ccc(CSc3nnc(C)c(=O)[nH]3)cc2)[nH]c1=O	5	0	8	-6	4	8	.	.
Cc1cc(C)nc(NNS(=O)(=O)c2ccc(F)c(Cl)c2)n1	2	-1	1	6	-3	1	.	.
COc1cccc(/C=N/NC(=O)Cn2cnc3c2c(=O)n(C)c(=O)n3C)c1OC	.	-1	.	-4	.	8	.	.
Cc1cc2oc3ccc(NCCCn4ccnc4)cc3c(=O)c2cc1C	14	2	5	25*	12	20	5	-2
O=C(N/N=C/c1ccc([N+](=O)[O-])o1)c1cn(-c2ccccc2)nc1-c1ccc(Cl)cc1	-7	-2	-1	7	-2	11	.	.
SMILES	PAFAH2 inh	PP5 primary	PAFAH1B2 FP inh	PP1 inh	PAFAH1B3 FP inh	pPAFAH FP inh	PP1 confirm	PP5 counter
N#Cc1ccc(C23CC4(C2)[C@H](CN(Cc2cccnc2)[C@@H]4c2ccccc2)C3c2ccccc2)cc1 (stereo partly specified)	-3	2	0	20*	1	9	17*	-2
Cc1cccc(NC(=O)C(=O)NNC(=O)c2ccc(C(C)(C)C)cc2)c1	-14	-2	6	21*	7	8	10	-1
CCOc1ccc(N2CC(C(=O)Nc3nnc(Cc4ccccc4)s3)CC2=O)cc1 (stereo unspecified)	-2	1	4	5	2	6	.	.
CCn1nc(C)c(Br)c1-c1nc(CS(=O)(=O)c2ccc(F)cc2)no1	4	3	10	0	9	-3	.	.
O=C(OCC(=O)N1CCCCC1)c1cc2ccccc2cc1O	3	2	1	1	7	-3	.	.
O=[N+]([O-])c1cc(Cl)cc(/C=N/NC(=S)Nc2ccc(S(=O)(=O)N3CCOCC3)cc2)c1O	42*	3	37*	19*	23	52*	19*	0
COc1ccccc1CNC(=O)C(Cc1c[nH]c2ccccc12)NC(=O)OCc1ccccc1 (stereo unspecified)	-5	-2	5	7	-5	7	.	.
Cc1cccc(NC(=O)CNC(=O)COc2ccc(-c3ccc(C#N)cc3)cc2)c1C	-3	5	-3	20*	-16	0	18*	-1
CCOc1ccc(NC(=S)NC(=O)/C=C/c2ccc(OC)c(OC)c2)c([N+](=O)[O-])c1	3	0	2	1	5	-6	.	.
O=c1cc(-c2ccccc2)cc(-c2ccccc2)n1CCCO	-2	-10	1	19*	6	24	-4	-7
Cc1ccc(S(=O)(=O)N2CCC(=O)N(C(COCc3cccc(C(F)(F)F)c3)Cc3ccccc3)CC2)cc1 (stereo unspecified)	-4	7	14	20*	7	4	3	-1
O=C(O)c1cc(-c2ccccc2Cl)n(-c2cccc(Cl)c2)n1	-7	2	12	18*	0	-1	11	-1
Cc1cc(N2CCCC2)ccc1/C=N/n1cnnc1	8	2	-4	18*	2	7	1	-7
Cc1ccccc1Nc1nnc(SCc2nc3ccccc3c(=O)[nH]2)s1	.	1	.	22*	.	-1	2	-8
CCCCCCOc1ccc(/C(C)=N/NC2=NCCN2)cc1	-1	3	-2	20*	0	6	-1	-3
